Consider 61 compounds from ChEMBL document CHEMBL4513146, “CO-ADD screening of Karazin Kharkiv National University (Ukraine) compounds”.

The subject of one assay is Klebsiella pneumoniae. To be noted: Concentration 32 ug.mL-1;; ASSAY_TEST Inhibition of Bacterial Growth; detection method Absorption (OD600); MEDIA CAMHB; plate type 384well; NBS; CORNING #3640; time 18 hr.
A further assay concerns Candida albicans. To be noted: Concentration 32 ug.mL-1; ASSAY_TEST Inhibition of Fungal Growth; detection method Absorption (OD530).
A further assay deals with Cryptococcus neoformans. The note with it: Concentration 32 ug.mL-1; ASSAY_TEST Inhibition of Fungal Growth; detection method Resazurin; Absorption (OD600-OD570); plate type 384well; NBS; CORNING #3640. Background: Alamar Blue is a resazurin reagent that responds to reducing activity.

For orientation: Inhibition means the drop in the measured response relative to a control, in per cent.

Results with a measured potency or affinity are listed apart.

Regarding `CC(C)c1nnc2c(=O)n(CC(=O)Nc3ccc(F)cc3)c3ccccc3n12`, the Inhibition with Klebsiella pneumoniae is on record as 21.13%; with Candida albicans, 1.82%; in the assay on Cryptococcus neoformans it was -21.16%.
The corresponding values for `O=C(CSc1nnc2c(=O)n(-c3ccc(F)cc3)ccn12)N1CCN(c2ccccc2F)CC1` are -3.8%, 5.18% and -7.82%.
For `CC(C)(C)NC(=O)Cn1nc2n(Cc3ccco3)c(=O)c3sccc3n2c1=O` the same measures were 9.07%, 1.61% and -14.16%.
The corresponding values for `COc1cccc(-n2ccn3c(SCC(=O)Nc4ccccc4F)nnc3c2=O)c1` are 7.91%, 2.83% and -12.13%.
As to `O=C(CSc1nnc2c(=O)n(-c3ccccc3)ccn12)Nc1ccc(F)cc1F`, the Inhibition is on record as 1.13% in the assay on Klebsiella pneumoniae, 1.82% with Candida albicans and -4.59% in the assay on Cryptococcus neoformans.
The corresponding values for `O=c1c2nnc(SCc3ccc(Cl)cc3)n2ccn1-c1ccc(F)c(F)c1` are 10.1%, 4.2% and -5.11%.
For `Cc1ccc(-c2ccc3nnc(CCC(=O)NCc4ccc(Br)cc4)n3n2)cc1` the same measures were 19%, 1.12% and -7.91%.
For `Cc1cccc(CN(c2cccc(Cl)c2)S(=O)(=O)c2cccn3c(C)nnc23)c1` the same measures were -0.09%, 1.52% and -9.64%.
`Cc1cccc(C)c1NC(=O)Cn1nc2c3c4c(sc3ncn2c1=O)CCCC4`: the Inhibition is recorded as 12.26% in the assay with Klebsiella pneumoniae, 11.56% in the assay with Candida albicans and -19.68% in the assay on Cryptococcus neoformans.
For `CCC(Sc1nnc2c(=O)n(-c3ccc(C)c(C)c3)ccn12)C(=O)Nc1ccccc1C` (stereo not drawn) the same measures were 15.08%, 1% and -9.85%.
The corresponding values for `CCCc1nnc2c(=O)n(CC(=O)Nc3cccc(Br)c3)c3ccccc3n12` are 0.59%, 0.12% and -38.92%.
Take `CC(C)c1ccc(N(Cc2ccccc2F)S(=O)(=O)c2cccn3cnnc23)cc1`: the results for the Inhibition with Klebsiella pneumoniae, in the assay with Candida albicans and in the assay with Cryptococcus neoformans were 6.21%, -0.83% and -6.6%, respectively.
On to `O=C(Cn1nc2ccc(-c3ccc(Cl)cc3)nn2c1=O)N1CCN(c2ccc(F)cc2)CC1`, for which the results for the Inhibition with Klebsiella pneumoniae, in the assay with Candida albicans and with Cryptococcus neoformans were -0.53%, 2.31% and -8.76%, respectively.
For `CCOC(=O)N1CCN(C(=O)CCc2nnc3c4cc(-c5ccc(F)cc5)nn4ccn23)CC1` the same measures were 12.38%, 2.97% and -14.63%.
The corresponding values for `Cc1c(Cl)cccc1-n1ccn2c(=O)n(Cc3c(F)cccc3Cl)nc2c1=O` are 1.26%, 11.96% and -12.75%.
The corresponding values for `CC(C)c1nnc2c(=O)n(CC(=O)Nc3cccc(Br)c3)c3ccccc3n12` are 13.24%, 6.25% and -13.28%.
On to `C=Cc1ccc(CSc2nnc3c(=O)n(-c4cccc(OC)c4)ccn23)cc1`, for which the Inhibition with Klebsiella pneumoniae is recorded as 9.99%; in the assay on Candida albicans, 4.25%; in the assay with Cryptococcus neoformans, -2.41%.
The corresponding values for `CCCc1nnc2c(=O)n(CC(=O)Nc3ccc(Cl)c(Cl)c3)c3ccccc3n12` are 5.7%, 0.11% and -14.21%.
Take `O=C(Cn1nc2ccc(-c3ccccc3)nn2c1=O)Nc1ccc(Cl)c(C(F)(F)F)c1`: the Inhibition with Klebsiella pneumoniae was 4.19%; in the assay with Candida albicans, 14.71%; with Cryptococcus neoformans it was -8.29%.
The corresponding values for `COc1ccc(NC(=O)Cn2nc3c(Sc4ccccc4)nccn3c2=O)cc1Cl` are -2.59%, 0.73% and 2.33%.
For `CCc1nnc2c(S(=O)(=O)N(Cc3ccccc3C)c3ccc(Cl)cc3)cccn12` the same measures were 3.29%, 6.38% and -5.94%.
Consider `N#CCn1nc2n(Cc3ccccc3)c(=O)c3ccccc3n2c1=O`, for which the values for the Inhibition with Klebsiella pneumoniae, in the assay on Candida albicans and in the assay with Cryptococcus neoformans were 8.96%, -1.85% and -7.48%, respectively.
The corresponding values for `O=C(CSc1nnc2c(=O)n(-c3ccccc3)ccn12)Nc1ccc(Br)cc1` are 9.81%, 2.41% and -15.78%.
For `COc1cccc(CSc2nnc3c(=O)n(-c4ccc(Br)cc4)ccn23)c1` the same measures were 8.64%, 19.07% and -13.83%.
The corresponding values for `Cc1cc(C)cc(N(Cc2c(F)cccc2Cl)S(=O)(=O)c2cccn3cnnc23)c1` are 7.41%, 3.71% and -5.6%.
On to `COC(=O)c1ccc(NC(=O)CSc2nc3ccccc3n3c(C(C)C)nnc23)cc1`, for which the Inhibition was 12.96% in the assay on Klebsiella pneumoniae, 4.43% in the assay with Candida albicans and -21.14% in the assay with Cryptococcus neoformans.
The corresponding values for `COc1ccc(OC)c(NC(=O)Cn2nc3c(Sc4ccccc4)nc4ccccc4n3c2=O)c1` are 8.31%, 2.83% and -24.8%.
For `CCc1ccc(NC(=O)Cn2nc3n(Cc4ccco4)c(=O)c4sccc4n3c2=O)cc1` the same measures were -2.12%, 5.72% and -17.39%.
For `O=C(Cn1nc2c3sc(N4CCCC4)nc3ncn2c1=O)Nc1ccccc1Br` the same measures were 2.42%, 1.39% and -9.14%.
Turning to `CCc1ccc(N(Cc2cc(F)cc(F)c2)S(=O)(=O)c2cccn3c(C)nnc23)cc1`, the Inhibition in the assay on Klebsiella pneumoniae is 2.59%; in the assay on Candida albicans, 0.73%; in the assay on Cryptococcus neoformans, -2.77%.
The corresponding values for `Cc1ccc(NC(=O)Cn2nc3c(Oc4cccc(C)c4C)nccn3c2=O)c(Br)c1` are 10.09%, -2.33% and -8.9%.
Consider `O=C(Cn1nc2c3sc(N4CCCC4)nc3ncn2c1=O)Nc1cccc(Br)c1`, for which the Inhibition is recorded as 18.9% in the assay with Klebsiella pneumoniae, 3.98% in the assay on Candida albicans and -10.95% in the assay with Cryptococcus neoformans.
For `COc1cc(NC(=O)Cn2nc3ccc(-c4ccc(Cl)cc4)nn3c2=O)cc(OC)c1` the same measures were 6.35%, 1.47% and -13.03%.
For `COc1ccc(-c2cc3c4nn(CC(=O)Nc5cc(Cl)ccc5C)c(=O)n4ccn3n2)cc1` the same measures were 1.98%, 1.63% and -6.61%.
For `COc1cccc(-n2ccn3c(SCC(=O)c4cc(C)ccc4C)nnc3c2=O)c1` the same measures were 13.22%, 5.19% and -12.08%.
With `CCCN(C)c1nccn2c(=O)n(CC(=O)Nc3ccc(Br)cc3)nc12`, the Inhibition was 7.69% in the assay on Klebsiella pneumoniae, 3.8% in the assay on Candida albicans and -7.69% in the assay with Cryptococcus neoformans.
The corresponding values for `CCc1ccc(N(Cc2ccc(Cl)cc2)S(=O)(=O)c2cccn3c(C)nnc23)cc1` are -1.79%, 3.63% and -5.55%.
The corresponding values for `CCc1ccc(NC(=O)Cn2nc3c4cc(-c5ccc(Cl)cc5)nn4ccn3c2=O)cc1` are 19.83%, 3.83% and -20.86%.
For `N#CCSc1nnc2c(=O)n(-c3ccc(Br)cc3)ccn12` the same measures were 12.03%, 1.63% and -7.07%.
In the case of `COc1ccc(N(Cc2cccc(Cl)c2)S(=O)(=O)c2ccc3nnc(C)n3c2)cc1`, the Inhibition in the assay with Klebsiella pneumoniae is listed as 12.69%; in the assay with Candida albicans it was 5%; in the assay on Cryptococcus neoformans it was -5.62%.
For `O=C(Cn1nc2c(SC3CCCCC3)nccn2c1=O)N1CCN(c2ccccc2)CC1`, the Inhibition in the assay on Klebsiella pneumoniae is 7.42%; in the assay with Candida albicans it was 1.71%; with Cryptococcus neoformans it was -1.45%.
For `C=Cc1ccc(CSc2nnc3c(=O)n(-c4ccc(Br)cc4)ccn23)cc1` the same measures were 3.16%, 0.16% and -7.54%.
The corresponding values for `COc1ccc(-c2cc3c4nn(CC(=O)Nc5ccccc5Cl)c(=O)n4ccn3n2)cc1` are 4.39%, 6.88% and -15.65%.
The corresponding values for `COc1ccc(-c2cc3c4nnc(SCC(=O)NCc5ccccc5Cl)n4ccn3n2)cc1` are 6.77%, 1.79% and -22.52%.
As to `Cc1cc2nn(CC(=O)Nc3cc(F)ccc3F)c(=O)n2c(Nc2ccc(F)c(C)c2)n1`, the Inhibition is reported as 12.97% in the assay with Klebsiella pneumoniae, 1.83% with Candida albicans and -3.72% with Cryptococcus neoformans.
The corresponding values for `COc1cccc(CNC(=O)CSc2nnc3c(=O)n(-c4ccc(F)cc4)ccn23)c1OC` are 1.04%, 2.96% and -5.56%.
For `Cc1nnc2c(S(=O)(=O)N(Cc3ccc(F)cc3)c3ccc(C(C)C)cc3)cccn12` the same measures were 1.5%, 2.93% and -6.86%.
For `O=C(Cn1nc2ccc(Sc3cccc(F)c3)nn2c1=O)NCc1ccc(Cl)cc1` the same measures were 0.3%, 1.92% and -3.51%.
In the case of `COCCCNC(=O)CSc1nnc2c(=O)n(Cc3ccc(F)cc3)ccn12`, the Inhibition in the assay with Klebsiella pneumoniae is listed as 13.69%; in the assay with Candida albicans it was 2.6%; with Cryptococcus neoformans, -25.66%.
For `Cc1ccc(NC(=O)Cn2nc3ccc(SCc4ccc(Cl)cc4)nn3c2=O)cc1` the same measures were -9.13%, 7.44% and -7.75%.
For `Cc1c(Cl)cccc1-n1ccn2c(=O)n(Cc3cccc(Cl)c3)nc2c1=O` the same measures were 5.86%, 2.56% and -15.28%.
For `COc1cccc(-n2ccn3c(SCC(=O)Nc4ccc(Cl)cc4)nnc3c2=O)c1` the same measures were 5.48%, 2.88% and -10.21%.
As to `COc1ccccc1N1CCN(C(=O)CSc2nc3ccccc3n3c(C(C)C)nnc23)CC1`, the Inhibition is reported as 6.45% with Klebsiella pneumoniae, -2.8% in the assay on Candida albicans and -16.67% in the assay on Cryptococcus neoformans.
The corresponding values for `CCOc1ccc(NC(=O)Cn2c(=O)c3nnc(C(C)C)n3c3ccccc32)cc1` are 4.3%, 1.75% and -9.3%.
For `COc1ccc(NC(=O)Cn2nc3c(SC4CCCCC4)nccn3c2=O)cc1` the same measures were 11.17%, 6.08% and -26.97%.
For `Cc1ccc(-c2ccc3nn(Cc4cccc(F)c4)c(=O)n3n2)cc1C`, the Inhibition is reported as 7.96% in the assay with Klebsiella pneumoniae, 2.65% in the assay with Candida albicans and -8.66% in the assay on Cryptococcus neoformans.
For `COc1ccc(C)cc1NC(=O)Cn1nc2c(N3CCSCC3)nc3ccccc3n2c1=O`, the Inhibition in the assay on Klebsiella pneumoniae is on record as 14.66%; in the assay with Candida albicans it was -2.66%; in the assay with Cryptococcus neoformans, -24.78%.
As for `Cc1cccc(N(CC(=O)OC(C)(C)C)S(=O)(=O)c2cccn3c(C)nnc23)c1`, the Inhibition with Klebsiella pneumoniae was 8.25%; in the assay with Candida albicans, 2.37%; with Cryptococcus neoformans, -7.45%.
The corresponding values for `O=C(CCc1nnc2c(N3CCCCC3)nc3ccccc3n12)NCc1ccccc1F` are 14.62%, 1.76% and -9.32%.
The corresponding values for `O=C(Cn1nc2c(Sc3cccc(F)c3)nccn2c1=O)Nc1ccc(F)c(Cl)c1` are -2.81%, 9.34% and -8.73%.
For `CC(C)CCn1c(=O)c2ccc(C(=O)NC3CCCC3)cc2n2c(=S)[nH]nc12` the same measures were -1.87%, 0.86% and -11.12%.
